# IL-1B inflam inh: inhibitors of inflammasome signaling (IL-1 beta secretion); THP-1 LPS/ATP IL-1B secretion, AlphaLISA, 16 h; active compounds read low; activity change, % at 57.5 µM; AID 743279; 4.7% of 360,000 active; in the data active = activity change below about -50%; inconclusive = mostly about -30% to -49%
#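 THP-1 cells pretreated 1 hr with compounds (up to 57.5 uM final), then stimulated with LPS (250 ng/mL final) plus ATP (1.25 mM final); secreted IL-1B measured by AlphaLISA after 16 hr, decreased signal indicating inhibition.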
# DT40 TDP1 CPT: growth inhibition of DT40 Tdp1-/-;hTDP1 cells with camptothecin (screen for TDP1 inhibitors) | 12% of 420,000 active | chicken DT40 Tdp1-/-;hTDP1 cells + 20 nM CPT, ATP luminescence, 48 h | Potency, µM (titrated, usually from 46.2 µM), for inactives: top-dose activity change, negative = growth inhibition, usual class: inhibitors | AID 686979; note: potency is the fitted concentration of half-maximal effect; nearly all actives have a fitted effect of over 55% in size
#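 Chicken DT40 Tdp1-/- cells complemented with human TDP1, 400 cells/well, exposed to compounds plus 20 nM camptothecin for at least 48 h at 37 C; viability read as ATP content by CellTiter-Glo luminescence.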
# HT1080NT lethal: kills 2HG-producing HT-1080-NT fibrosarcoma cells; HT-1080-NT fibrosarcoma viability, CellTiter-Glo ATP luminescence, 48 h; 1.6% of 360,000 active; Potency, µM (highest dose often 46.1 µM), inactives show top-dose activity, negative = less viability, actives largely listed as cytotoxic; AID 686970;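 note: NT is the 2HG producing partner of a matched IDH1 knockdown line; potency is the fitted concentration of half-maximal effect; 0% = DMSO-treated cells and -100% = media-only wells without cells; nearly all actives have a fitted effect of over 55% in size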
#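 Luminescent CellTiter-Glo readout after 48 hours of compound exposure at 37 degrees C defined viability of HT-1080-NT cells. Activity was normalized to DMSO wells and cell-free media wells; concentration-response curves were fitted and assigned curve classes.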
# TDP1 cell noCPT: qHTS for Inhibitors of human tyrosyl-DNA phosphodiesterase 1 (TDP1): qHTS in cells in absence of CPT | DT40 Tdp1-/- hTDP1 cells, no CPT, ATP luminescence, 48 h | Potency, µM (doses to about 46.2 µM), without a hit: at the top dose activity change, negative = growth inhibition, usual class: inhibitors | 15% of 420,000 active; note: potency is the fitted concentration of half-maximal effect; nearly all actives have a fitted effect of over 55% in size
#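 Stably hTDP1-transfected Tdp1-null chicken DT40 cells were treated with library compounds minus camptothecin and grown for at least 48 hr at 37 °C, after which cellular ATP was quantified by luminescence.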
# ALOX12 inh: ALOX12 (human) lipoxygenase inhibition; purified 12hLO, xylenol orange hydroperoxide absorbance; Potency, µM (highest dose often 108 µM), for the others: top-dose activity change, negative = inhibition, hits mostly inhibitors; 1.1% of 580,000 active; AID 1671190; note: potency is the fitted concentration of half-maximal effect
# Target sequence (P18054 whole entry, looked up): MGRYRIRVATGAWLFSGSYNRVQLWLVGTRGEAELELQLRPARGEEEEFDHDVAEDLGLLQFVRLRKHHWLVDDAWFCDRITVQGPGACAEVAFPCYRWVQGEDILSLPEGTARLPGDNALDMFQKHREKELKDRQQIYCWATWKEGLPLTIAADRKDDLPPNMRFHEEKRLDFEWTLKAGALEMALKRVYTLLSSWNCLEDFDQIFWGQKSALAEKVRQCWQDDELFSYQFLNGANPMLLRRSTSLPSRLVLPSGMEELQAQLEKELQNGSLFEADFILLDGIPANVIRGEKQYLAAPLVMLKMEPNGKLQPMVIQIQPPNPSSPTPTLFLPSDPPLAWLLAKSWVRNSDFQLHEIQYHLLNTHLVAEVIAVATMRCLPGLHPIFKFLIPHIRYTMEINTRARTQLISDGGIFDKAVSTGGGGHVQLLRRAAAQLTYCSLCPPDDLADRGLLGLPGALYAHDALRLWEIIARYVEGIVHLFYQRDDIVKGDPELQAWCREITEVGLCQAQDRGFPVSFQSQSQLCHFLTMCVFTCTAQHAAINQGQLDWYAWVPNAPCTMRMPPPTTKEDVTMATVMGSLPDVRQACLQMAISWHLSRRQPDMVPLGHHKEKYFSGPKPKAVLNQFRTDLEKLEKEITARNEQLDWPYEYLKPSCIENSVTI
#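 Hydroperoxide product was detected by ferrous iron/xylenol orange as the 573 to 405 nm absorbance ratio. Arachidonic acid at 40 uM (final) was turned over for 30 min at room temperature by 150 nM human 12hLO, pH 7.0 Hepes buffer, after 15 min compound preincubation.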
# HT1080 IDH1KD tx: HT-1080 IDH1 knockdown cell toxicity (counter line); HT-1080 IDH1 knockdown viability, ATP luminescence, 48 h; AID 686971; 2% of 360,000 active; Potency, µM (highest dose often 46.1 µM), for inactives: top-dose activity, negative = toxicity, usual class: cytotoxic;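 note: potency is the fitted concentration of half-maximal effect; 0% = DMSO wells and -100% = cell-free medium wells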
#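 IDH1KD HT-1080 cells, 750/well, RPMI + 5% FBS; compound pinned after 2 h settling; 48 h, 37 °C; CellTiter-Glo luminescence; % activity normalised to DMSO and no-cell wells; curves fitted, classed by r2 and efficacy.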
# Starred values were filed as active, the others as inactive; ? = inconclusive; . = no result given; [ ] = remark or other dose. Only a selection was taken, and hits are over-represented in it overall. Unless noted, calls come from the whole dose curve; as a rule, active = well fitted curve in the direction sought with a large enough effect; inconclusive = small, poorly fitted or top-dose-only effect, or another doubt; inactive = no such curve, though single readings can be large; an effect the other way counts as inactive or inconclusive. Unless noted, % is set by controls: 0 for no effect and ±100 for the full control effect.
SMILES,IL-1B inflam inh,DT40 TDP1 CPT,HT1080NT lethal,TDP1 cell noCPT,ALOX12 inh,HT1080 IDH1KD tx
CC1=CC(=O)c2ccccc2C1=O,21,8.2µM*,27%,4.6µM*,?,5%
Cc1cc(NC(=O)c2ccc(S(=O)(=O)N3CCOCC3)cc2)nc2c1c(=O)oc1ccccc12,.,.,.,.,12%,.
CCOc1cc(/C=C2/NC(=O)NC2=O)cc(Cl)c1OCc1ccc(F)cc1,.,.,.,.,-3%,.
COCCNC(=O)C1(C)CCCN(Cc2ccc(OC)cc2)C1 (stereo not given),27,-34%,?,-11%,.,11%
CCCCSc1nnc(COc2ccc(Cl)cc2)n1C,.,.,.,.,-9%,.
Cc1ccc(OCC(=O)Nc2nnc(SCc3cc(=O)n4cc(C)ccc4n3)s2)cc1,.,1%,.,0%,-9%,.
COc1cccc(C=NNC(=O)c2ccncc2)c1O,185,0.92µM*,?,0.18µM*,7%,1.5µM*
COc1ccc(CNC(=O)Cn2c(C)cc3nc4n(c(=O)c32)CCCC4)cc1,.,.,.,.,16%,.
COc1ccc(/C=C2\CCCCC2=O)cc1,-4,9%,19%,-23%,0%,-1%
Cc1ccc(O)c(C(=O)c2cnc3c(c2)c(=O)n(C)c(=O)n3C)c1,26,?,16%,?,-4%,7%
NC(=O)N=Nc1c2[nH]c3ccccc3nc-2c2ccccc12,-89*,16µM*,-18%,8.2µM*,9%,-14%
Cc1cccc(OCC(=O)N(Cc2ccc(N(C)C)cc2)Cc2ccco2)c1C,.,?,.,7.3µM*,-6%,.
COc1ccc(-c2cc(C(=O)N3CC(C)CC(C)C3)c3ccccc3n2)cc1OC (stereo not given),-14,?,0%,?,-11%,-1%
CCCN1CCN(c2ncnc3c2nnn3Cc2ccccc2)CC1,23,16µM*,-16%,21µM*,23%,?
Cc1oc(-c2ccc(Cl)cc2)cc1C(=O)N1CCC1(C)C(=O)O (stereo not given),-5,29µM*,7%,?,?,0%
CCNc1nc(SCCOc2ccc(Br)cc2)nc(N(C)C)n1,6,?,0%,15µM*,2%,-6%
O=C(COC(=O)/C=C/c1cccs1)Nc1cccc(S(=O)(=O)N2CCCC2)c1,4,13µM*,5%,23µM*,-2%,14%
COc1ccc(OC)c(NC(=O)CSc2c3c(nc4cc(Cl)ccc24)CCCC3)c1,.,?,.,23µM*,2%,.
CCCCCCCCNS(=O)(=O)CCNCCc1ccccc1,?,-29%,-3%,?,-79%,-6%
Cc1nc(-c2ccccc2)sc1C(=O)Nc1ccc(C(C)C)cc1,.,.,.,.,15%,.
COc1cccc([S+](=O)([O-])N2CCC3(C2)N=C(c2cccnc2)C(=O)N3)c1 (stereo not given),.,.,.,.,44%,.
CCSc1nc(=O)c2c(n1C)NC(=O)CC2c1cc(C)ccc1C (stereo not given),.,.,.,.,-14%,.
CCN(CC)c1ccc(C(=O)NN)cc1,-52*,28%,-19%,-3%,-1%,2%
CCOC(=O)c1scc(-c2ccc(C)cc2)c1S(=O)(=O)Nc1cc(OC)ccc1OC,.,9.2µM*,.,3.7µM*,?,.
Clc1ccc(-c2ccc(/C=N/Nc3cc(N4CCOCC4)nc(N4CCOCC4)n3)o2)cc1,?,-93%,?,16µM*,-1%,?
O=C(CSC1=N/C(=C/c2ccc(Cl)c(Cl)c2)C(=O)N1c1ccccc1F)NC1CC1,-7,16µM*,0%,16µM*,-19%,-8%
O=C(CSc1ccc(F)cc1)OCc1nc2ccsc2c(=O)[nH]1,.,.,.,.,-5%,.

# From PubChem BioAssay
